Source: PubChem
PostGolgi yeast: growth inhibition of a yeast mutant, post-Golgi transport screen; inhibition, % at 10 µM; hit rate 0.9% among 98,000; post-Golgi transport phenotypic cell assay; AID 739;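 also: yeast cells grown in 1536-well plates; yeast grown about 18 h at 30C before absorbance read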
CYP2C9 inhib: blocks human cytochrome P450 2C9. CYP2C9 Supersomes, luciferin-H conversion, luminescence. P11712. hit rate 20% among 96,000. inhibition, % at 5 µM. AID 777;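 active = blocking of liver enzyme CYP2C9 beyond about 50% at 5 µM, limit read from the data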
PostGolgi ctrl: inhibits growth of the yeast control strain; efflux-deficient yeast background strain, growth absorbance A615, 16 h; inhibition, % at 10 µM; hit rate 5% among 98,000
CYP2C19 inhib: human CYP2C19 inhibition; hit rate 21% among 96,000; P33261; CYP2C19 Supersomes, luciferin-H EGE luminescence, 30 min; inhibition, % at 5 µM; AID 778;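 active = CYP2C19 inhibition above a set limit at 5 µM in the primary screen, cut at about 50% in these data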
Target sequence (P33261 whole entry, looked up): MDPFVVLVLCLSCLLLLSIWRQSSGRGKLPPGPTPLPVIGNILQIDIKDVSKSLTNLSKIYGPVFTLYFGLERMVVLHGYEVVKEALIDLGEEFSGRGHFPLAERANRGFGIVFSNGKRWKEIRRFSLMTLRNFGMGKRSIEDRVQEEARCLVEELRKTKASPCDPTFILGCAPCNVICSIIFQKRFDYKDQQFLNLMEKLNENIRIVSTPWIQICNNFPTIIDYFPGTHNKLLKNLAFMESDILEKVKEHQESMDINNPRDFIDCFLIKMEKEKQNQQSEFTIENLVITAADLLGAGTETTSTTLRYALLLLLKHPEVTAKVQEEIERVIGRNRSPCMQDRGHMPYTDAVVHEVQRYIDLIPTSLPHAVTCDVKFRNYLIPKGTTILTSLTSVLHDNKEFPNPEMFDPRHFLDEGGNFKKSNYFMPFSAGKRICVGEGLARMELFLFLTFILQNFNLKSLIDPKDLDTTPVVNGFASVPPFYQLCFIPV
CYP2C9 activ: CYP2C9 (human) activation. activation factor at 5 µM. hit rate 1.4% among 96,000. AID 1024. recombinant CYP2C9, luciferin-H conversion, luminescence; active compounds read high; factor 1 = untreated enzyme, 0 = blocked. P11712;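 active = activation factor of 2 or more for CYP2C9 at a 5 µM dose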
CYP2C19 act: increases human CYP2C19 enzyme activity. P33261. recombinant CYP2C19, luciferin-H EGE luminescence; active compounds read high; 0 = fully inhibited enzyme, 1 = untreated enzyme. activation factor at 5 µM. 96,000 tested, under 10 active. AID 1025;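 active = activation factor of at least 2 at 5 µM in the primary screen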
A number is an active result; – = inactive; · = not tested or not shown. The list is not random: actives were taken first. Their share in the collection is about 32%. Rule as the data show it, unless noted: active = inhibition above about 30%; inactive = the rest.

SMILES	PostGolgi yeast	CYP2C9 inhib	PostGolgi ctrl	CYP2C19 inhib	CYP2C9 activ	CYP2C19 act
O=C(CCCn1c(=O)c2sccc2n(Cc2ccc(F)cc2)c1=O)NCc1ccco1	–	69	–	80	–	–
O=C1CCCN1CCCNCC(=O)N1c2ccccc2Sc2ccccc21	–	–	–	–	–	–
COc1ccc(C(=O)CSc2nc(N)nc(SC)c2C#N)cc1	–	–	33	–	–	–
CC1CCCN(S(=O)(=O)c2ccc(NC(=O)Cn3nnc(-c4ccccc4F)n3)cc2)C1 (stereo not drawn)	–	99	–	62	–	–
CC(C)(C)n1nc(-c2ccc(Cl)cc2)c2c(N)ncnc21	–	–	65	59	–	–
COc1cc(C)nc(NS(=O)(=O)c2ccccc2)n1	–	–	–	–	–	–
O=S(=O)(Nc1ncnc2sc3c(c12)CCC3)c1ccc(Cl)s1	–	80.6	–	–	–	–
COCCOC(=O)c1[nH]c2c(c1C)C(=O)CC(c1ccc(F)cc1)C2 (stereo not drawn)	–	98.1	–	82.6	–	–
CCOC(=O)CSc1nnc(CSc2nc3ccccc3c(=O)[nH]2)n1-c1ccccc1	–	–	–	–	–	–
C=CCn1c(C(C)NC(=O)c2ccccc2)n[nH]c1=S (stereo not drawn)	–	–	–	62	–	–
Nc1cc(=O)[nH]c(SCc2cccc(Cl)c2)n1	–	–	–	–	–	–
COc1ccc(C2CC(c3cc(OC)ccc3OC)n3nnnc3N2)cc1 (stereo not drawn)	–	78	–	98	–	–
CC(=O)c1ccc(N2CCN(C(=O)c3cc(-c4ccc5c(c4)OCO5)nc4ccccc34)CC2)cc1	–	62.5	–	–	–	–
CCOc1cc(NC(=S)NCCCN2CCOCC2)c(OCC)cc1NC(=O)CC(C)C	–	–	–	–	–	–
COCCn1c(SCc2cccnc2)nnc1-c1ccco1	–	–	–	–	–	–
CC(=O)Nc1cccc(NC(=O)CSc2nnc(Cc3cccn3C)n2CCc2ccccc2)c1	–	–	–	–	–	–
O=C(CCOc1ccccc1)Nc1ccc(S(=O)(=O)N2CCCC2)cc1	–	86	–	50	–	–
Cc1cc(C)c2nc(C(F)(F)F)nc(NCCCN3CCOCC3)c2c1	40.8	–	–	–	–	–
COc1c2ccc(C(=O)NCCCCc3ccccc3)cc2nn1C	–	–	–	–	–	–
Cc1ccc(C(=O)O/N=C/c2c(N3CCOCC3)n(C)c3ccccc23)cc1	–	84	32	68	–	–
O=C1c2ccccc2C(=O)N1CCCCN(C(=O)c1cccc([N+](=O)[O-])c1)c1ccc(Cl)cc1	–	60.6	–	69.2	–	–
Cc1cc(C)cc(N(CC(=O)NCc2cccnc2)S(C)(=O)=O)c1	–	–	–	64	–	–
CCC(=O)N(Cc1ccc(S(N)(=O)=O)cc1)C1CC(=O)N(c2ccc(OC)cc2)C1=O (stereo not drawn)	–	–	–	–	–	–
CCn1cc(Br)c(C(=O)NN)n1	–	–	–	–	–	–
CC1CCC(n2c(=S)[nH]c3ccccc3c2=O)CC1 (stereo not drawn)	–	–	49	–	–	–
SMILES	PostGolgi yeast	CYP2C9 inhib	PostGolgi ctrl	CYP2C19 inhib	CYP2C9 activ	CYP2C19 act
COc1cc(CC(=O)Oc2ccc3c(c2)OCO3)cc(OC)c1OC	–	–	–	–	–	–
Cc1cccc(-n2ncc3c(NC4CCCCC4)ncnc32)c1	–	·	–	·	·	·
O=C(Nc1ccccc1)O/N=C(\c1ccccc1)c1ccccn1	–	61	–	–	–	–
COc1cc(C2CC(=O)NC(SCC(=O)Nc3ccccc3C)=C2C#N)ccc1O (stereo not drawn)	–	–	–	–	–	–
COc1ccc(N2CC(C)Cn3c2nc2c3c(=O)[nH]c(=O)n2C)cc1 (stereo not drawn)	–	–	–	–	–	–
Cc1ccc(S(=O)(=O)CCc2nc3ccccc3n2CCC#N)cc1	–	–	–	51.1	–	–
COc1ccccc1N1CC(O)=C(c2nc3ccccc3c(=O)[nH]2)C1=N	–	–	–	–	–	–
COc1cc(OC)cc(-c2cc3nc(C)c(CCC(=O)O)c(C)n3n2)c1	–	–	–	–	–	–
COc1ccc(N2CCN(C(=O)c3cc4c(-c5cccc(OC)c5)nn(C)c4s3)CC2)cc1	–	51	–	–	–	–
Clc1cccc(Nc2ncnc3ccc(Br)cc23)c1	–	–	46	–	–	–
CCOc1cc(/C=N/NC(N)=O)cc(Br)c1OCC(=O)Nc1ccccc1C	–	82	–	59	–	–
C=CCn1c(C)cc(C(=O)CSc2n[nH]c(N)n2)c1C	–	–	–	–	2.6	–
CCOC(=O)N1CCN(CC(=O)Nc2cccc(Br)c2)CC1	–	–	–	–	–	–
CC(C)n1cnc2cc(NCc3ccco3)ccc21	–	–	–	–	–	–
O=C(Nc1ccccc1N1CCCCC1)c1cccs1	–	–	51.0	–	–	–
COc1cccc(-c2nn(C)c3sc(C(=O)NCc4ccc(C)cc4)cc23)c1	–	54	–	–	–	–
CCCc1cc(=O)[nH]c(SCC(=O)c2cc(C)n(C(C)COC)c2C)n1 (stereo not drawn)	–	·	48.6	·	·	·
O=C(Nc1ccccc1N1CCCCC1)c1ccc(F)cc1	–	–	–	–	–	–
CCCc1nc(N)c(C#N)c(-c2ccco2)c1CC	–	50.1	–	58.6	–	–
Cc1nc(SCC(=O)N2CCc3ccccc32)n[nH]1	–	–	–	–	–	–
O=C(CSc1nnc(Cc2cccs2)n1Cc1ccco1)Nc1ccc(Br)cc1	–	93.0	–	88.8	–	–
Nn1cc(-c2ccccc2)nc1SCC(=O)N1CCN(S(=O)(=O)c2ccc(Cl)cc2)CC1	–	–	–	–	–	–
C=C(C)Cn1c(SCC(=O)O)nnc1-c1ccc(OC)cc1	–	–	–	–	–	–
FCCCOc1ccc(-c2nccc(-c3ccc(Cl)cc3)n2)cc1	–	–	–	–	–	–
CC(C(=O)Nc1ncc2c(n1)CC(C)(C)CC2=O)N1C(=O)c2ccccc2C1=O (stereo not drawn)	–	–	–	–	–	–
SMILES	PostGolgi yeast	CYP2C9 inhib	PostGolgi ctrl	CYP2C19 inhib	CYP2C9 activ	CYP2C19 act
COc1ccc(S(=O)(=O)N2CCC(=O)N2)cc1	–	–	–	–	–	–
COc1ccc(CNS(=O)(=O)c2ccc(OC)cc2)cc1	–	–	–	76	–	–
COc1cc(C)c(C(C)C)cc1S(=O)(=O)N1CCOCC1	–	–	–	–	2	–
CCC(=O)N1CCCc2cc(S(=O)(=O)NCc3cccs3)ccc21	–	–	–	–	–	–
CCOC(=O)C1=C(c2ccccc2)NC(=O)NC1c1ccc(OCC#N)c(OC)c1 (stereo not drawn)	–	–	–	–	–	–
CC1=C(C(=O)NC2CCCCC2C)C2(CCC(C)CC2)OC1=O (stereo not drawn)	–	–	–	91.2	–	–
